Results taken from PubChem BioAssay AID485367 (National Center for Advancing Translational Sciences (NCATS), 2010).
Among all 330,000 compounds or so, about 560 (0.17%) were called active. Another 1% or so got no clear call; they are omitted. Only a selection was taken, and actives are over-represented in it overall. Values without a mark were called inactive. The call rests on the fitted dose curve; in most records, active means well fitted inhibition curve with a large enough effect; inconclusive means small, poorly fitted or top-dose-only effect, or effect the other way; inactive means flat fitted curve, though single readings scatter.

Molecular target: ATP-dependent 6-phosphofructokinase (Trypanosoma brucei brucei) (UniProt O15648)
Sequence (O15648 whole entry, looked up): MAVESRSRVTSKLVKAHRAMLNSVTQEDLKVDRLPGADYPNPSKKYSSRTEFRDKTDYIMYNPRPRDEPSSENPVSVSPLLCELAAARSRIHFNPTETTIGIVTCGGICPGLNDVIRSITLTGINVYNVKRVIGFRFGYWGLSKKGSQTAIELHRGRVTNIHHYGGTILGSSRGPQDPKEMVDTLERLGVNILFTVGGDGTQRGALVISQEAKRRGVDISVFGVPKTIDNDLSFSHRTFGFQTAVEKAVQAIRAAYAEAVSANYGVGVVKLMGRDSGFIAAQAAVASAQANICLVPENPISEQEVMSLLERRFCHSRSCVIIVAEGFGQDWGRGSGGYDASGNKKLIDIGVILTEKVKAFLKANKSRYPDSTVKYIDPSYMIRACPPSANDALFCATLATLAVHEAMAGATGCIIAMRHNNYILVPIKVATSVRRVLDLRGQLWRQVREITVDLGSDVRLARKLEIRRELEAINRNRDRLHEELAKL
Assay: qHTS Assay to Find Inhibitors of T. brucei phosphofructokinase; further: nearly all actives have a fitted effect of over 60% in size;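 on activity, negative = inhibition: 0% = uninhibited 1x PFK enzyme wells and -100% = no-enzyme wells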
Conditions: T. brucei PFK, ADP-Glo luminescence; series mostly up to 57.5 µM; activity, negative = inhibition: at the top concentration
Procedure, shortened: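 Activity is normalized to no-enzyme wells (full inhibition) and 1.25 nM enzyme wells (no inhibition). Reaction: 0.5 mM F6P, 0.1 mM ATP, 45 min RT, ADP-Glo luminescence; concentration-response curves fitted and classed by quality.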
Potency means the concentration at half of the fitted maximal effect.

Q: With `S=c1[nH]c2ccccc2c2ccccc12` as the compound, how does the “activity, negative = inhibition” value read?
A: -0.408%

Q: Which “activity, negative = inhibition” value does the source give for `Cc1ccccc1NC(=O)Cc1nc(COC(=O)c2cccnc2Cl)cs1` here?
A: 0.473%

Q: Which “activity, negative = inhibition” value does the source give for `Cc1ccc(C(C[N+](=O)[O-])c2c(C)cc3ccccn23)cc1` (stereo unspecified) here?
A: -0.525%

Q: How did the Potency turn out when `Cc1nc(N)nc(SCc2ccc([N+](=O)[O-])cc2)c1N` was run?
A: 13.5 µM (active)

Q: Which Potency does the source give for `O=[N+]([O-])c1c(NCCO)cc(Sc2nc3ccccc3s2)c2nonc12` here?
A: 6.01 µM (active)

Q: `Cc1cnc(C(=O)N2CCCC(C(=O)c3ccc(C(F)(F)F)cc3)C2)cn1` (stereo unspecified) was tested. Which “activity, negative = inhibition” value did it give?
A: 2.16%

Q: How did the “activity, negative = inhibition” value turn out when `COCCN1C(=O)N(c2ccc(Cl)cc2)C(=O)C1CC(=O)Nc1cc(OC)cc(OC)c1` (stereo unspecified) was run?
A: 3.53%

Q: How did the “activity, negative = inhibition” value turn out when `Cc1ccc2c(=O)cc(C(=O)NCCc3ccc(S(N)(=O)=O)cc3)oc2c1C` was run?
A: 1.41%

Q: How did the “activity, negative = inhibition” value turn out when `Nc1ccc(Nc2cc(O)c3ncccc3c2)cc1` was run?
A: -7.91%

Q: With `O=C(NC(Cc1ccccc1)C(=O)N1CCCC(C(F)(F)F)C1)c1ccccc1` (stereo unspecified) as the compound, how does the “activity, negative = inhibition” value read?
A: 1.45%

Q: How did the “activity, negative = inhibition” value turn out when `O=C(COC(=O)CCCN1C(=O)c2cccc3cccc(c23)C1=O)NC1CCS(=O)(=O)C1` (stereo unspecified) was run?
A: -7.52%

Q: With `CC1(N2CCOCC2)CC2(O)C(=[N+]1[O-])CCc1nonc12` (stereo unspecified) as the compound, how does the “activity, negative = inhibition” value read?
A: 0.181%

Q: For `Cn1sc(=O)c2cc(S(=O)(=O)NC3CC3)ccc21`, which Potency is on record?
A: 15.1 µM (active)

Q: Which “activity, negative = inhibition” value does the source give for `O=C(CCn1nnc2ccccc21)OCC(=O)c1ccc([N+](=O)[O-])cc1` here?
A: -4.04%

Q: For `COCCOC(=O)c1c(C)oc2cc(Br)c(OCC(N)=O)cc12`, which “activity, negative = inhibition” value is on record?
A: -0.993%

Q: How did the “activity, negative = inhibition” value turn out when `CC1CCC(NC(=O)CN(C)S(=O)(=O)c2ccc3c(c2)c(=O)n(C)c(=O)n3C)CC1` (stereo unspecified) was run?
A: 0.492%

Q: How did the “activity, negative = inhibition” value turn out when `CC(C)=CC(=O)Nc1nnc(-c2ccc(F)cc2)s1` was run?
A: -10%

Q: `Cc1ccc(OCC(=O)N2CCN(C(=O)c3cccnc3)CC2)cc1` was tested. Which “activity, negative = inhibition” value did it give?
A: -0.802%

Q: For `CS(=O)(=O)N(CC(=O)N1CCOCC1)c1cccc(Cl)c1Cl`, which “activity, negative = inhibition” value is on record?
A: -5.81%

Q: With `COc1cc(N2C(=O)CSC2=S)cc(OC)c1OC` as the compound, how does the “activity, negative = inhibition” value read?
A: -8.25%

Q: For `O=C(COC(=O)c1cc(=O)[nH]c2ccccc12)NCc1cccc(Cl)c1`, which “activity, negative = inhibition” value is on record?
A: -11.9%
